Screens from PubChem.
Compounds with a hit are over-represented: about 21% of the library has one in this group of screens.
D3 antag: qHTS of D3 Dopamine Receptor Antagonist: qHTS; 360,000 compounds, 2.5% hits; D(3) dopamine receptor (Homo sapiens), P35462; max response, negative = inhibition, %; AID 652054, 2013; D3R cells, DiscoveRx beta-arrestin luminescence, antagonist mode; active compounds read low; in the data active means max response below about -50%; inconclusive means no clear call, values can overlap the other calls; further: on the % scale 0 is the no-effect control and ±100 the full control effect
Target sequence (P35462 whole entry, looked up): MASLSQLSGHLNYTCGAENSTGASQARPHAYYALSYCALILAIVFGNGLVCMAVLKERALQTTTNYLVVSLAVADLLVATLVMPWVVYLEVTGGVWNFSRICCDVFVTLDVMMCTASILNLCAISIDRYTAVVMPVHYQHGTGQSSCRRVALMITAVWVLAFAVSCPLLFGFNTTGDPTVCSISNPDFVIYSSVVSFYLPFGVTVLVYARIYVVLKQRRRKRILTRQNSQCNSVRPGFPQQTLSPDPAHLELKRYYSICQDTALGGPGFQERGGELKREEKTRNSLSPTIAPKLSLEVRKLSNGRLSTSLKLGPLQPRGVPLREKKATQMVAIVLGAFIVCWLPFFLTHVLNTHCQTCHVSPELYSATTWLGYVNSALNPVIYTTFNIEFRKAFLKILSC
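Cells plated overnight at 1500 cells/well, then exposed to library compounds with dopamine controls for 90 minutes at 37 degrees C. DiscoveRx reagent added for 30–60 minutes at room temperature; luminescence read, quantitative HTS format.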
DRD3 agonist: qHTS of D3 Dopamine Receptor Agonist: qHTS. D(3) dopamine receptor (Homo sapiens), P35462. D3R DiscoveRx beta-arrestin cells, luminescence, 90 min. max activation, %. 410,000 compounds, 0.58% hits. AID 652048, 2013; in the data active means max activation above about 30%; further: 0% is about no effect
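Agonist-mode cell screen: cells plated at 1500/well and incubated overnight at 37 °C, then exposed to library compounds for 90 min at 37 °C. Detection reagent was added for 30–60 min at room temperature, and luminescence was read.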
DT40 TDP1 no CPT: qHTS for Inhibitors of human tyrosyl-DNA phosphodiesterase 1 (TDP1): qHTS in cells in absence of CPT | DT40 Tdp1-/- hTDP1 cells, no CPT, ATP luminescence, 48 h | Potency, µM (top dose mostly 46.2 µM), inactives show top-dose activity change, negative = growth inhibition, actives largely listed as inhibitors | 420,000 compounds, 15% hits; further: potency means the concentration at half of the fitted maximal effect; on the % scale 0 is the no-effect control and ±100 the full control effect; nearly all actives have a fitted effect of over 55% in size
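Readout: luminescence from CellTiter-Glo after 30 min in the dark at RT. Cells: DT40 Tdp1-/- with stable hTDP1, 400/well. Exposure: compounds alone, ≥48 hr, 37 °C.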
TDP1 cell CPT: qHTS for Inhibitors of human tyrosyl-DNA phosphodiesterase 1 (TDP1): qHTS in cells in presence of CPT; Potency, µM (highest dose often 46.2 µM), without a hit: top-dose activity change, negative = growth inhibition, hits mostly inhibitors; 420,000 compounds, 12% hits; chicken DT40 Tdp1-/-;hTDP1 cells + 20 nM CPT, ATP luminescence, 48 h; AID 686979, 2013; further: potency means the concentration at half of the fitted maximal effect; on the % scale 0 is the no-effect control and ±100 the full control effect; nearly all actives have a fitted effect of over 55% in size
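Chicken DT40 Tdp1-/- cells stably complemented with human TDP1 were seeded at 400 cells/well in medium containing 20 nM camptothecin, exposed to pin-transferred compounds, and grown at 37 °C for at least 48 hr. Viability was read as ATP luminescence.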
IL1B secr inh: qHTS for Inhibitors of Inflammasome Signaling: IL-1-beta AlphaLISA Primary Screen | THP-1 LPS/ATP IL-1B secretion, AlphaLISA, 16 h; active compounds read low | activity change, % at 57.5 µM | AID 743279, 2014 | 360,000 compounds, 4.7% hits; in the data active means activity change below about -50%; inconclusive means mostly about -30% to -49%; further: on the % scale 0 is the no-effect control and ±100 the full control effect
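THP-1 cells pretreated 1 hr with compounds (up to 57.5 uM final), then stimulated with LPS (250 ng/mL final) plus ATP (1.25 mM final); secreted IL-1B measured by AlphaLISA after 16 hr, decreased signal indicating inhibition.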
ClpP mod: qHTS Assay for Activators of ClpP. ATP-dependent Clp protease proteolytic subunit (Bacillus subtilis (strain 168)), P80244. purified B. subtilis ClpP, FRET peptide cleavage, 20 min. Potency, µM (doses to about 57.5 µM), for the others: at the highest dose activity change, negative = active. 340,000 compounds, 1.9% hits; active means well fitted falling curve with a large enough effect; inconclusive means small, poorly fitted or top-dose-only effect; inactive means no such curve, though single readings can be large or run the other way; further: potency means the concentration at half of the fitted maximal effect; the source files actives as falling curves though it sought activators and does not explain the sign; nearly all actives have a fitted effect of over 65% in size
Target sequence (P80244 whole entry, looked up): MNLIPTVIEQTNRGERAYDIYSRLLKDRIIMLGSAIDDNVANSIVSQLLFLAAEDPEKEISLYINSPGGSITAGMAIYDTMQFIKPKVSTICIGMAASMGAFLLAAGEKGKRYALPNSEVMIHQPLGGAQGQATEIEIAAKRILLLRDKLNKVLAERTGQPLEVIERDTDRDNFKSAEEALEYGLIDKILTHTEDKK
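Buffer: 100 mM Tris/HCl pH8, 100 mM KCl, 0.05% low protease BSA, 2.5% glycerol, 0.01% Tween-20. ClpP 10 microg/mL final; 20 min RT; delta FRET normalized to ADEP and DMSO controls.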
* = called active by the depositor; u = inconclusive; x = no result given; [ ] = remark or other dose. Unless noted, the call rests on the fitted dose curve; in most records, active means well fitted inhibition curve with a large enough effect; inconclusive means small, poorly fitted or top-dose-only effect; inactive means flat fitted curve, though single readings scatter.

SMILES | D3 antag | DRD3 agonist | DT40 TDP1 no CPT | TDP1 cell CPT | IL1B secr inh | ClpP mod
O=C(COC(=O)c1cnccn1)Nc1ncc(C(F)(F)F)cc1Cl | -12 | 0 | 3% | 13% | -4 | 2%
Cc1ccc2[nH]c(-c3ccccc3)c(CN3CCN(C)CC3)c(=O)c2c1 | -76* | -8 | -9% | -25% | -18 | -8%
O=C(NCc1ccccc1)C(c1ccc(F)cc1)N1CCN(c2ccccc2F)CC1 (stereo unspecified) | -5 | -9 | 12µM* | 9.2µM* | -21 | -3%
CC(C)(C)c1cccc(Cn2nnc3ccccc32)c1O | -21 | -2 | 21µM* | 29µM* | -1 | -5%
O=C(CC1C(=O)NCCN1C(=O)c1ccc(Cl)cc1)Nc1ccc(F)cc1 (stereo unspecified) | 14 | 4 | 11% | 1% | -3 | 32µM*
O=C(Nc1ccc(Cl)cc1)N(Cc1nc2ccccc2c(=O)[nH]1)Cc1cccs1 | 30 | 1 | 21µM* | u | u | -3%
OC(CC(O)c1ccccc1)c1ccccc1 (stereo unspecified) | 20 | 2 | 1% | -2% | -2 | 0%
COc1ccc(NC(=O)c2ccc3ccccc3n2)cc1S(=O)(=O)Nc1ccccc1Cl | -20 | 0 | 23µM* | u | 9 | -3%
CC(=O)N1CCC[C@@]2(CCN(c3ccncc3)C2)C1 | x | x | -4% | -2% | x | x
C=CCN1C=CC(=O)[C@@H](OC(=O)Nc2ccc(Br)cc2)[C@H]1c1ccccc1Br | u | -19 | u | 23µM* | -20 | 12%
Cc1ccc(/C=C2\SC(=S)N(c3c(C)n(C)n(-c4ccccc4)c3=O)C2=O)cc1 | 17 | 5 | -19% | u | -80* | 0%
CCc1cc(C(c2ccc(F)cc2)N2CCOCC2)c(NC(=O)c2ccccc2)s1 (stereo unspecified) | 5 | -6 | u | u | u | -5%
COc1ccc(CC(=O)N2CCN(S(=O)(=O)c3cc(Cl)ccc3Cl)CC2)cc1 | 31 | 3 | -25% | u | -15 | 1%
CCOc1cc(/C=N/NC(=O)c2cc3c(ccc4ccccc43)o2)ccc1O | 43 | 3 | u | 23µM* | -51* | -11%
COc1ccc(CNc2ncnc3ccc(-c4ccccc4CN(C)C)cc23)c(OC)c1 | x | x | 10µM* | 21µM* | x | x
Cc1ccc(C)c(NC(=O)COC(=O)CC2c3ccccc3CCN2S(=O)(=O)c2ccc(F)cc2)c1 (stereo unspecified) | 0 | -2 | u | -14% | 0 | -7%
Cc1nccn1CC(O)COC1CCCCC1 (stereo unspecified) | u | -2 | -7% | -23% | -15 | 3%
CCCCn1nnnc1C(c1ccccc1)N1CCN(c2ccc(C(F)(F)F)cc2[N+](=O)[O-])CC1 (stereo unspecified) | -7 | -12 | 18µM* | u | -12 | -2%
Cc1ccccc1OC(=O)c1cccc(S(=O)(=O)N2CCN(C)CC2)c1 | 10 | 0 | -21% | -7% | 11 | -3%
O=C(NC1CC1)C1=C[C@@H](C2CC2)C[C@@H](OCc2ccc(CO)cc2)O1 | 3 | 3 | -18% | -23% | 26 | -1%
Nc1ccn(CC(=O)N[C@H](CO)Cc2c[nH]c3ccccc23)c(=O)n1 | -19 | 5 | -5% | 15% | 12 | -1%
CC(C)(C)NC(=O)NC(=O)CN1C(=O)NC(c2ccccc2)(c2ccccc2)C1=O | -3 | 5 | 26µM* | u | u | x
O=C(COC(=O)CNC(=O)c1ccco1)NCc1ccc(F)cc1 | -2 | 3 | 13% | 3% | 33 | x
Cc1cc(C(=O)Nc2ccccc2)oc(=O)c1 | 5 | 6 | u | u | -14 | x
O=C(CBr)c1ccc([N+](=O)[O-])c(CS(=O)(=O)c2ccc(Cl)cc2)c1 | -23 | 3 | u | u | -7 | 1%
SMILES | D3 antag | DRD3 agonist | DT40 TDP1 no CPT | TDP1 cell CPT | IL1B secr inh | ClpP mod
COCCn1c(=O)c(-c2ccc(Cl)cc2)nc2cnc(Oc3ccc(OC)cc3)nc21 | x | x | -4% | u | x | x
O=C(NCc1cccnc1)C(=O)NCC(c1cccnc1)N1CCN(c2ccccc2F)CC1 (stereo unspecified) | x | 7 | u | u | x | -3%
COc1ccc(NC(=S)N(CCCN2CCOCC2)Cc2cn(C)c3ccccc23)cc1OC | 1 | -6 | u | -29% | -11 | 1%
Fc1cccc(-c2nnn3c2nc(Cl)c2ccccc23)c1 | 0 | -4 | 2.6µM* | 2.6µM* | 29 | 4%
O=C(Nc1cc(-c2nc3cc(Cl)ccc3o2)ccc1Cl)c1ccco1 | x | 2 | x | x | x | 0%
Cc1onc(-c2c(Cl)cccc2Cl)c1C(=O)N1CCOCC1 | 5 | -3 | -31% | 5% | 13 | x
CC1=CC(C)(C)N(S(=O)(=O)c2ccc(C)cc2)c2cc(C)ccc21 | -25 | -21 | 5.2µM* | 5.8µM* | 36 | 1%
O=C(/C=C/c1ccccc1)NC(=S)Nc1ccccc1O | -21 | -9 | 21µM* | u | -63* | x
CCCCn1c(C23CC4CC(CC(C4)C2)C3)n[nH]c1=S | -11 | -3 | u | -30% | -18 | -9%
CN1c2ccccc2C(O)=C(C(=S)Nc2ccc(Cl)cc2)S1(=O)=O | -87* | 4 | 21µM* | 16µM* | -13 | 0%
Cc1ccc(COc2ccc(/C=N/O)cc2)cc1 | 5 | -1 | u | -29% | -9 | 1%
CCOC(=O)c1oc2cc(O)ccc2c(=O)c1-c1ccccc1OC | -61* | -15 | -15% | -25% | 10 | 0%
COc1cc(-c2nccc3cc4c(cc23)OCO4)cc(OC)c1OC | 12 | -7 | 4.6µM* | 5.8µM* | 21 | x
COc1ccc(OC)c(N(CCN2C(=O)c3ccccc3C2=O)C(=O)CCl)c1 | 13 | 1 | 21µM* | u | -104* | 0%
c1ccc2c(CNCCN3CCOCC3)cccc2c1 | -25 | -21 | -25% | -11% | 3 | u
CN(Cc1ccccc1)c1nc(N)nc(Cl)c1C=O | -23 | -8 | u | -26% | -106* | x
O=C(O)CCN(CC(=O)c1ccc(Cl)cc1)S(=O)(=O)c1ccc([N+](=O)[O-])cc1 | 0 | -11 | 1% | 4% | -13 | 1%
